Drawing on PubChem BioAssay AID1508600 (Functional Genomics Laboratory (NCATS/FGL), 2020), this text covers z-score for 69 sequences.

Screen size: about 53,000 sequences; about 3,700 (7%) were called active. The full list was thinned out, with actives kept by preference. A number with no mark means an inactive call.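 How the source made its calls: active means gene knockdowns whose robust z-score for IL-1 alpha signal is at least 2 or at most -2, so actives lie on both sides; inactive means the rest.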

The assay can be described thus: Components of the Cytosolic LPS Sensing Pathway: Gene Identification via Genome-wide siRNA Screen.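 Further: robust z of the log signal after scaling to non-targeting control siRNA wells of the plate.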 As to conditions: RAW264.7 macrophages, IL-1a HTRF, actives lie on both sides, screened at 100 nM (by protocol), cells primed 5 h with Pam3CSK4 first. A digest of the protocol:
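Supernatant IL-1a by HTRF from RAW264.7 cells primed with Pam3CSK4 (5 hours) and transfected with LipidA (24 hour) after 48h siRNA knockdown at 100 nM; cell viability checked with CellTiter-Glo.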
A general note: Time-resolved FRET reads energy transfer from a long-lived donor to a nearby acceptor.
GGCACAGAUUGUGGUGAAGTT against Ccdc43: the z-score was -0.518. With GGGAAAUGGAGGAUAAUUATT against Zmat1 the figure was -0.172; with GCAUCUGUGCCGAUUAAAATT against Asb15, 1.32. As for GGGAAGGCACACCAUAGAATT against Zfp369, the figure is 1.11.

With GGGAAACUCUGUCCAAUUGTT against Eif2d, the z-score is 0.402.

Take CGAGUUUGACCGGACCAUCTT against Ssna1: the z-score is 2.44 (active). Regarding GCAAUCUGUCCUUCUGUGATT against Olfr1133, the z-score was -0.818. As to GCGAACUCGGGAAACAACUTT against Rnf4, the z-score is -0.0525. As for GCAUCACUUACAGAUAGACTT against Olfr305, the z-score was -1.21. With GGAGCUUCGUGGAUAAGAGTT against Padi3 the figure was -1.79; with GGAAUACCAGGCCUUCCUUTT against B4galnt1, -0.886. For the sequence CCUCGAUUAUAGCAAUACUTT against Slc16a14, the z-score is 1.36. GGUGCAGGACCAUUUCCAUTT against Slc10a6: the z-score was 3.25 (active).

Consider GAAAUGUCCAUCCAAAAGCTT against Sprr2k, for which the z-score is 0.602. With GGAUUAGGAAUCACAGUAGTT against Fam78a the figure was 0.675; with CCUUAUAGUCCAGUAUUUUTT against Slf2, 2.71 (active); with GGCCAAAAAGGAGGCACCATT against Rps15, 0.662. With GCAUUUUAAUGCGCCAGUUTT against Atp2c1 the figure was -0.164; with GGGAGCUUUGGAAAUUUUATT against Zbtb3, 0.451; with CCUCUCCUGCUCUGACAUATT against Olfr933, 0.541.

With GGAAGAGGUCUUUAAUACATT against Kif4, the z-score is 2.86 (active). As for GGUGUUUGGCGAUAAUAAGTT against Zdhhc15, the figure is -0.237; as for GGAAAGAAUAGCAGCGUGGTT against Echs1, 1.14; as for GCGAGACAAUUGUUAUUGATT against Zmym2, -1.05.

GGCCAUGGAAGCUGUUGCUTT against Pgam2: the z-score was -0.264. On to GGACAGAUGAUGAAGUUGUTT against Hsp90b1, for which the z-score was -2.24 (active). As for GGUUCAGUCAAGAAUUGCUTT against Clec4e, the figure is 1.68. As for GCUGUCGAUAGAAAAAAUCTT against Scml2, the figure is 0.566; as for GGGCAAUUUGUUCGACCCATT against Abca2, -0.14; as for GGGCCUGGAAAACAUUGACTT against Ndufa1, -0.316.

On to CCCAGUGUCAUUCAGUAUUTT against Phactr3, for which the z-score was 2.13 (active). As for CCUUCAACACCAGUUUGGGTT against Olfr1393, the figure is 0.45.

As for GCUAAGAUUGUCAUGAUGUTT against Bambi, the z-score is -1.02.

Turning to GGCUUGAAGAUGUCUAUGATT against Aptx, the z-score is -2.19 (active). As for GGUAGGUCGUCGAGAAUACTT against Prss44, the figure is 0.17. With GCCCACGAGCCUCAUGGACTT against Sts the figure was -0.805. With CGUCUGUCAGAAACUACACTT against Atrnl1 the figure was 0.864; with CCGAGUUCGGGUAUCUUGGTT against Grwd1, -0.885. On to GGUUCAAAGGUGAUGGUGUTT against Dab2, for which the z-score was 0.273. With GCUUUAAUUGUGAAAGCACTT against Miga1 the figure was -2.26 (active). On to CCAGGAGUCGAGUGAUGGUTT against Rtl1, for which the z-score is 0.886. As for GGGCUACUCAGCCUAUAGUTT against Asic4, the figure is 1.22; as for GGCCUUUCAUGAAAGCUCATT against Ublcp1, -3.07 (active); as for GGACAUUGUCACAUCAUUCTT against Slc2a6, 1.64. In the case of CCGGGUCAGGACAAUUCAUTT against Hsd17b1, the z-score is 1.87.

GGCCGUACUAGAUUUUCUUTT against Olfr695: the z-score is 1.35. In the case of GGGAUGAAGUCCUGGAUAATT against Atp6v1g1, the z-score was -0.953. On to CCUGUACUGAACUACUUGATT against Kctd5, for which the z-score is 0.0535. As to GUGGACUUUUAGCAAUCAGTT against Olfr98, the z-score is -1.55.

With CCAUAGUGUAUCUGACUGGTT against Iqsec1, the z-score is -0.135. As for GCUUUCUUAGCAUUAAAUCTT against Zkscan3, the z-score was -0.274. GCCUGAGGAAUCGUGACAUTT against Olfr51: the z-score is -1.58. Turning to GGAGCUUCUUUUCCCUCUATT against Gcgr, the z-score is -0.684. With GGAGAAGAAAAAGCGGUACTT against Plxnb2 the figure was 2.71 (active). As for GGAUCCUGGAUAAUCUGGGTT against Plscr1, the figure is -1.35; as for GCAAAACUUCGGAUAGUCATT against Gak, 0.382. As for CGCAGUAGCGAAGAAUUACTT against Sel1l3, the figure is 2.46 (active); as for CGAUCGAAAUCAAGUCGAUTT against Septin9, 0.415; as for CCAUUCUCCUCAGAUACUCTT against Slc25a17, -1.38. GGAUCAUGCAGACAUGCUGTT against Ggcx: the z-score is -0.278. GCCUUGACCUGAUUUCUACTT against Tas2r131: the z-score is -0.525.

With ACAAAUCCACGUGCAAUGUTT against Cyp2d9, the z-score is 0.943. With GAAGCAGAUACCAAAACAATT against Kir3dl1 the figure was -3.02 (active). With GCCGCUGCACUACAAUUUGTT against Trhde the figure was 0.717; with GGAUUCUCCAGACACCUUGTT against Styxl1, -0.704; with GGGAGCAGAUUGAAACAGUTT against Eri2, -0.546.

In the case of GGAGAUGGCCACCUAUUUGTT against Csnk1g2, the z-score is -0.325. GCCACUCAUAUUGAUCCAUTT against Prss34: the z-score was -2.31 (active).

Take GGAUCCUAAAACUGAGGAATT against Crtc2: the z-score was 0.22.
